In PubChem BioAssay AID1159580 (chemical genetic matrix, 2015):
In all, about 5,500 compounds went through this assay and about 2,000 (36%) were called active. Inconclusive results (about 18%) are left out. No stated cut-off is given here; in the data, active means normalized growth mostly below about 0.91 (no sharp cut-off); inconclusive means no clear call, values can overlap the other calls; inactive means mostly above about 0.92. Some of the results follow.

Assay: chemical genetic growth profiling, strain panel (AID 1159580);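 further: tested at 20 µM; growth read once vehicle control cultures reached saturation at 30 °C; 1 = growth at the plate median or of vehicle wells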
Details: growth OD

Measured: normalized growth

Cc1onc(-c2ccccc2)c1-c1ccc(S(N)(=O)=O)cc1
inactive: S. cerevisiae deletion strains, locus YJR043C, strain POL32, stronger effect = lower value 0.993 | S. cerevisiae deletion strains, locus YJR075W, strain HOC1, stronger effect = lower value 1 | S. cerevisiae deletion strains, locus YKL009W, strain mrt4, stronger effect = lower value 0.993 | S. cerevisiae deletion strains, locus YKL068W, stronger effect = lower value 1 | S. cerevisiae deletion strains, locus YKL085W, strain MDH1 (second series), stronger effect = lower value 0.996 | S. cerevisiae deletion strains, locus YKL085W, strain MDH1, stronger effect = lower value 0.996 | S. cerevisiae deletion strains, locus YKL160W, strain elf1, stronger effect = lower value 1 | S. cerevisiae deletion strains, locus YKL190W, strain CNB1, stronger effect = lower value 1.01 | S. cerevisiae deletion strains, locus YKR001C, strain vps1, stronger effect = lower value 0.991 | S. cerevisiae deletion strains, locus YKR026C, strain gcn3, stronger effect = lower value 0.987 | S. cerevisiae deletion strains, locus YKR091W, strain srl3, stronger effect = lower value 0.999 | S. cerevisiae deletion strains, locus YLL001W, strain dnm1, stronger effect = lower value 0.994 | S. cerevisiae deletion strains, locus YLL026W, stronger effect = lower value 0.999 | S. cerevisiae deletion strains, locus YLL041C, strain sdh2, stronger effect = lower value 1 | S. cerevisiae deletion strains, locus YLR027C, strain aat2, stronger effect = lower value 1.01 | S. cerevisiae deletion strains, locus YLR039C, strain RIC1, stronger effect = lower value 1 | S. cerevisiae deletion strains, locus YLR058C, strain SHM2, stronger effect = lower value 1.01 | S. cerevisiae deletion strains, locus YLR102C, strain apc9, stronger effect = lower value 0.998 | S. cerevisiae deletion strains, locus YLR221C, strain rsa3, stronger effect = lower value 0.995 | S. cerevisiae deletion strains, locus YLR258W, strain gsy2, stronger effect = lower value 1.01 | S. cerevisiae deletion strains, locus YLR262C, strain YPT6 (second series), stronger effect = lower value 1.01 | S. cerevisiae deletion strains, locus YLR262C, strain YPT6, stronger effect = lower value 0.986 | S. cerevisiae deletion strains, locus YLR268W, strain sec22, stronger effect = lower value 0.99 | S. cerevisiae deletion strains, locus YLR320W, strain mms22, stronger effect = lower value 1 | S. cerevisiae deletion strains, locus YLR330W, strain CHS5, stronger effect = lower value 1.01 | S. cerevisiae deletion strains, locus YLR342W, strain FKS1 (second series), stronger effect = lower value 1 | S. cerevisiae deletion strains, locus YLR342W, strain FKS1, stronger effect = lower value 1 | S. cerevisiae deletion strains, locus YLR357W, strain rsc2, stronger effect = lower value 1.03 | S. cerevisiae deletion strains, locus YLR370C, strain arc18, stronger effect = lower value 0.999 | S. cerevisiae deletion strains, locus YLR371W, strain rom2, stronger effect = lower value 0.998 | S. cerevisiae deletion strains, locus YLR384C, strain iki3, stronger effect = lower value 1.01 | S. cerevisiae deletion strains, locus YLR418C, strain cdc73, stronger effect = lower value 0.963 | S. cerevisiae deletion strains, locus YML016C, strain PPZ1, stronger effect = lower value 1 | S. cerevisiae deletion strains, locus YML032C, strain rad52, stronger effect = lower value 0.996 | S. cerevisiae deletion strains, locus YML120C, strain ndi1, stronger effect = lower value 0.992 | S. cerevisiae deletion strains, locus YML124C, strain tub3, stronger effect = lower value 0.996 | S. cerevisiae deletion strains, locus YMR058W, strain fet3, stronger effect = lower value 1 | S. cerevisiae deletion strains, locus YMR078C, strain ctf18, stronger effect = lower value 1 | S. cerevisiae deletion strains, locus YMR125W, strain sto1, stronger effect = lower value 0.988 | S. cerevisiae deletion strains, locus YMR129W, stronger effect = lower value 0.967 | S. cerevisiae deletion strains, locus YMR205C, strain PFK2, stronger effect = lower value 1 | S. cerevisiae deletion strains, locus YMR223W, strain ubp8, stronger effect = lower value 0.997 | S. cerevisiae deletion strains, locus YMR231W, strain pep5, stronger effect = lower value 1 | S. cerevisiae deletion strains, locus YMR263W, strain SAP30, stronger effect = lower value 1 | S. cerevisiae deletion strains, locus YMR307W, strain GAS1, stronger effect = lower value 0.977 | S. cerevisiae deletion strains, locus YNL067W, strain RPL9B, stronger effect = lower value 1 | S. cerevisiae deletion strains, locus YNL071W, strain lat1, stronger effect = lower value 1.01 | S. cerevisiae deletion strains, locus YNL128W, strain TEP1, stronger effect = lower value 1.01 | S. cerevisiae deletion strains, locus YNL153C, strain GIM3, stronger effect = lower value 1 | S. cerevisiae deletion strains, locus YNL209W, strain ssb2, stronger effect = lower value 0.994 | S. cerevisiae deletion strains, locus YNL233W, strain BNI4, stronger effect = lower value 1.01 | S. cerevisiae deletion strains, locus YNL248C, strain rpa49, stronger effect = lower value 1 | S. cerevisiae deletion strains, locus YNL250W, strain rad50, stronger effect = lower value 0.991 | S. cerevisiae deletion strains, locus YNL271C, strain bni1, stronger effect = lower value 1.01 | S. cerevisiae deletion strains, locus YNL298W, strain CLA4, stronger effect = lower value 0.989 | S. cerevisiae deletion strains, locus YNL307C, strain MCK1, stronger effect = lower value 0.998 | S. cerevisiae deletion strains, locus YNL322C, strain KRE1 (second series), stronger effect = lower value 1.02 | S. cerevisiae deletion strains, locus YNL322C, strain KRE1, stronger effect = lower value 1.01 | S. cerevisiae deletion strains, locus YNR049C, strain mso1, stronger effect = lower value 1 | S. cerevisiae deletion strains, locus YNR052C, strain pop2, stronger effect = lower value 1 | S. cerevisiae deletion strains, locus YOL006C, strain TOP1, stronger effect = lower value 0.992 | S. cerevisiae deletion strains, locus YOL012C, strain htz1 0.783 | S. cerevisiae deletion strains, locus YOL147C, strain pex11, stronger effect = lower value 0.997 | S. cerevisiae deletion strains, locus YOR001W, strain rrp6, stronger effect = lower value 1 | S. cerevisiae deletion strains, locus YOR061W, strain CKA2, stronger effect = lower value 0.998 | S. cerevisiae deletion strains, locus YOR069W, strain VPS5, stronger effect = lower value 1 | S. cerevisiae deletion strains, locus YOR070C, strain gyp1, stronger effect = lower value 0.993 | S. cerevisiae deletion strains, locus YOR080W, strain dia2, stronger effect = lower value 0.998 | S. cerevisiae deletion strains, locus YOR083W, strain WHI5, stronger effect = lower value 0.997 | S. cerevisiae deletion strains, locus YOR106W, strain vam3, stronger effect = lower value 1.01 | S. cerevisiae deletion strains, locus YOR136W, strain idh2, stronger effect = lower value 0.992 | S. cerevisiae deletion strains, locus YOR144C, strain elg1, stronger effect = lower value 1 | S. cerevisiae deletion strains, locus YOR184W, strain ser1, stronger effect = lower value 0.992 | S. cerevisiae deletion strains, locus YOR265W, strain rbl2, stronger effect = lower value 1 | S. cerevisiae deletion strains, locus YOR270C, strain vph1, stronger effect = lower value 1.01 | S. cerevisiae deletion strains, locus YOR290C, strain snf2, stronger effect = lower value 1.01 | S. cerevisiae deletion strains, locus YOR316C, strain cot1, stronger effect = lower value 0.991 | S. cerevisiae deletion strains, locus YPL051W, strain arl3, stronger effect = lower value 1.01 | S. cerevisiae deletion strains, locus YPL055C, strain LGE1, stronger effect = lower value 1.01 | S. cerevisiae deletion strains, locus YPL078C, strain atp4, stronger effect = lower value 0.996 | S. cerevisiae deletion strains, locus YPL106C, strain sse1, stronger effect = lower value 0.984 | S. cerevisiae deletion strains, locus YPL240C, strain hsp82, stronger effect = lower value 0.991 | S. cerevisiae deletion strains, locus YPL241C, strain CIN2, stronger effect = lower value 1 | S. cerevisiae deletion strains, locus YPR119W, strain clb2, stronger effect = lower value 1 | S. cerevisiae deletion strains, locus YPR141C, strain kar3, stronger effect = lower value 0.996 | S. cerevisiae deletion strains, locus YPR163C, strain tif3, stronger effect = lower value 0.991 | S. cerevisiae deletion strains, locus YPR167C, strain met16, stronger effect = lower value 0.995 | S. cerevisiae deletion strains, strain wtn01, stronger effect = lower value 0.985 | S. cerevisiae strains, strain wild type, stronger effect = lower value 0.999
